Out of some 200,000 compounds screened, about 18,000 (9%) were called active. Cut-off read from the data, not from the text of the source: active = inhibition above about 50%; inactive = the rest. The sample as a whole holds a higher share of actives than the screen did.
Test: Leishmania major promastigote growth inhibition, primary screen (AID 1063);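 note: promastigotes grown with compound for 44 hours at 28 °C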
Conditions: Leishmania major promastigotes, resazurin fluorescence viability; at 10 µM; active compounds read high

Compound | inhibition
Cc1cccc(NC(=O)c2cc([N+](=O)[O-])ccc2N2CCN(C)CC2)c1 | -0.64% (inactive)
O=C(O/N=C(/c1ccccc1)c1ccncc1)c1ccccc1[N+](=O)[O-] | -5.52% (inactive)
Cc1ccc(CN2CCN(Cc3cccc(C)n3)CC2CCO)cc1 (stereo unspecified) | -2.02% (inactive)
C=C(C)Cn1c(C)cc(C)c(S(=O)(=O)c2ccccc2C)c1=O | 96% (active)
Cn1c(=O)c2c(nc(NCCc3ccccc3)n2Cc2ccccc2)n(C)c1=O | 15.1% (inactive)
CC1CN(C2CCN(C(=O)COc3ccccc3)CC2)CC(C)O1 (stereo unspecified) | 88.1% (active)
CC1=NNC(=O)C1CCC(=O)N/N=C\c1ccc(Cl)c(Cl)c1 (stereo unspecified) | -3.71% (inactive)
COc1ccc(/C=N/NC(=O)Nc2ccc3nsnc3c2)c(OC)c1 | -1.6% (inactive)
CCCCOC(=O)c1ccc(N2C(=O)CC(N3CCN(C/C=C/c4ccccc4)CC3)C2=O)cc1 (stereo unspecified) | -5.72% (inactive)
O=C(O)CCCc1ccccc1 | -5.59% (inactive)
CC(=O)N1N=C(c2ccccc2)OC1c1cccnc1 (stereo unspecified) | -2.61% (inactive)
COc1ccccc1NC(=O)CSc1nnc(-c2ccoc2C)n1CCc1ccccc1 | 76.2% (active)
O=C(CO/N=C/c1ccccc1OC(F)F)NC1CCCC1 | 9.48% (inactive)
COc1ccccc1-c1cc(C(=O)NCCCn2ccnc2)no1 | 6.26% (inactive)
Cc1nnsc1C(=O)Nc1cccc(Cl)c1C | -7.14% (inactive)
CC(C)c1cc(NCc2ccccn2)n2c(nc3ccccc32)c1C#N | 8.36% (inactive)
CC(C)(C)c1cnnn1-c1ccc([N+](=O)[O-])cc1 | -0.24% (inactive)
COc1ccc(C2SCCN2S(=O)(=O)c2ccccc2)cc1OC (stereo unspecified) | 22.3% (inactive)
COC(=O)c1ccc(NC(=O)c2ccccc2NS(=O)(=O)c2ccccc2)cc1 | -3.45% (inactive)
Cc1c(Br)cc(C(=O)N2CCCCCC2)c(C)c1C | 79% (active)
Cc1cc(C)cc(NC(=O)CSc2ccccc2)c1 | 1.71% (inactive)

Compound | inhibition
O=C(Nc1ccccc1C(=O)N1CCOCC1)c1ccc(Cl)cc1 | 1.24% (inactive)
Cc1ccc(S(=O)(=O)N(NC2=NS(=O)(=O)c3ccccc32)C(=O)c2ccccc2)cc1 | 53% (active)
O=[N+]([O-])c1ccccc1NCc1ccccc1Cl | 12.2% (inactive)
CCN(CC)CCNc1ccc(Cl)cc1[N+](=O)[O-] | 52.1% (active)
CC1=NN(C(=O)CCCc2ccccc2)C(O)(C(F)(F)F)C1 (stereo unspecified) | -11.2% (inactive)
Cc1nnc(SCC(=O)NCc2ccccc2)s1 | -9.92% (inactive)
Cc1nccn1CC(=O)N/N=C/c1ccc(O)c(O)c1 | -6.58% (inactive)
CN(Cc1nc2ccc(F)cc2[nH]1)Cc1nc(CC2CC2)no1 | -4.94% (inactive)
COC(=O)c1c(NC(=O)CN2CCN(S(=O)(=O)c3ccccc3[N+](=O)[O-])CC2)sc2c1CCC(C)C2 (stereo unspecified) | 76.2% (active)
O=[N+]([O-])c1ccc(C=Nc2ccc(Cl)cc2Cl)s1 | 100% (active)
CCC(O)CNc1nc(-n2nc(C)cc2C)nc2sc3c(c12)CC(C)(C)OC3 (stereo unspecified) | 9.97% (inactive)
Cc1nnnn1/C(=C\c1ccccc1)C(=O)OCC(=O)N1CC2(C)CC1CC(C)(C)C2 (stereo unspecified) | 100% (active)
N=c1c2c3c(sc2ncn1N)CCCCC3 | -0.23% (inactive)
O=C1N/C(=N\N=C\c2ccco2)SC1Cc1ccc(F)cc1 (stereo unspecified) | -16.9% (inactive)
N#C/C(=C(\O)CCl)c1nnc2n1CCCCC2 | -1.52% (inactive)
O=C(Cc1cccs1)Nc1nnc(C2CC2)s1 | -7.6% (inactive)
O=C(Nc1ccc(C(=O)O)cc1)/C(=C/c1ccc([N+](=O)[O-])cc1)NC(=O)c1ccccc1 | -2.56% (inactive)
Cc1nn(CC(=O)NCc2ccccn2)c(C)c1[N+](=O)[O-] | -2.73% (inactive)
CCN(CC)C(=O)CN(c1cccc([N+](=O)[O-])c1)S(=O)(=O)c1ccccc1 | -3.8% (inactive)
Cc1c(-c2cccc(Cl)c2)nc2ccccc2c1C(=O)OCC(=O)N(C)C1CCS(=O)(=O)C1 (stereo unspecified) | 30.9% (inactive)
CC(=O)C1(C)N(O)C(C)(C)C(c2cccs2)=[N+]1[O-] (stereo unspecified) | -4.97% (inactive)

Compound | inhibition
O=C(CSCc1ccc([N+](=O)[O-])cc1)NCCSCc1ccccc1 | 12.9% (inactive)
Cc1nnc(SCC(=O)N2CCN(c3ccccc3)CC2)n1-c1ccccc1 | 5.01% (inactive)
O=C(CSc1nc(C2CC2)nc2ccccc12)Nc1ccc2c(c1)OCCO2 | 6.82% (inactive)
CC(=O)Nc1cccc(OCC(=O)/C=C2\N(C)c3ccccc3C2(C)C)c1 | 48.1% (inactive)
C/C=N/NC(=O)CCCC(=O)N/N=C/C | 13.8% (inactive)
CCOc1cccc2c1OC1(CCCCC1)N1N=C(c3cccnc3)CC21 (stereo unspecified) | 57.3% (active)
Cc1cc(=O)oc(C)c1C(=O)NCCN(C)Cc1ccccc1 | 9.38% (inactive)
CCc1cc2c(=O)c(-c3ccc(F)cc3)c(C(F)(F)F)oc2cc1OCC(=O)O | 0.79% (inactive)
COc1ccc(NC(=O)/C(C#N)=C\c2cc(OC)c(OCc3ccc(C(=O)O)cc3)cc2Br)cc1 | 4.82% (inactive)
CCC(=O)Nc1ccc2nc(C)n(Cc3ccccc3Cl)c(=O)c2c1 | 4.75% (inactive)
Brc1cc(/C=N/n2cnnc2)oc1Br | -0.54% (inactive)
COc1cccc(CN2CCNC(=O)C2CC(=O)N(C)CCc2ccccn2)c1 (stereo unspecified) | 1.29% (inactive)
O=C(NCCN1CCOCC1)c1c(F)c(F)c(F)c(F)c1F | -4.01% (inactive)
CCCC1=Nc2cc(C(=O)NCc3ccco3)ccc2Sc2ccccc21 | 91.3% (active)
COC(=O)c1ccccc1NC(=O)c1ccccc1NS(C)(=O)=O | -0.37% (inactive)
COc1cccc(NC(=O)CS(=O)(=O)c2cn(CC(=O)N3CCOCC3)c3ccccc23)c1 | -7.03% (inactive)
CCOC(=O)C1(CCOC)CCN(Cc2ccc(C(=O)OC)cc2)CC1 | 81.1% (active)
N/C(Cc1ccc([N+](=O)[O-])cc1)=N\OC(=O)C1CCCCC1 | -4.63% (inactive)
CC(C)N1CCC(N2CCN(Cc3cccnc3)CC2CCO)CC1 (stereo unspecified) | -2.03% (inactive)
